# About 83,000 compounds went through this panel and 20% of them were active in at least one assay; those are over-represented in the sample as a whole.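 Cells were grown in 96-well plates and exposed to the test compound at a single concentration for 48 hours; results are reported as percent growth, with values below 10 considered active.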 Values without a mark were called inactive. Calls of active or inactive are those of the source.
# Test system: SNB-75 CNS
# Experiment: NCI-60 one-dose screen, 48 h (100 = growth as untreated, 0 = no growth, -100 = all killed)
# Details: 10 µM unless noted
# Protocol: Growth inhibition of the SNB-75 human tumor cell line is measured as a screen for anti-cancer activity. Cells are grown in 96 well plates and exposed to the test compound for 48 hours. Compounds are tested at a single concentration, which is 10^-5 M for most compounds. The reported endpoint is percent growth (GI% or GIPRCNT), where numbers from 0 - 100% represent growth inhibition, and numbers from -100% - 0 represent cell death. For example, a value of 40 represents 60% growth inhibition. A value of 0 means no net growth occurred over the course of the experiment. A value of -40 indicates 40% of cells at the beginning of the experiment died by the end of the experiment. A value of -100 means all cells are dead at the end of the experiment.
# NCI-60 Human Tumor Cell Lines Screen was performed using the standard one-dose NCI protocol, which is described in more detail at https://dtp.cancer.gov/discovery_development/nci-60/default.htm.
# Compounds with GIPRCNT values below 10 were considered active. Activity score was based on GIPRCNT using the following formula: […]
# Score is 0 for GIPRCNT values of 100 or above, 50 for GIPRCNT values of 0, and 100 for GIPRCNT values of -100.
row,Structure (SMILES),growth
1,O=C(c1ccccc1)N(CCCCl)C(=O)N(CCCCl)C(=O)c1ccccc1,104%
2,Cc1cc(C)c([O-])c(CN(C)CCN(C)Cc2cc(C)cc(C)c2[O-])c1.O=C([O-])c1cccc(C(=O)[O-])n1.[Ti+4],-12.1% (active)
3,CC[C@H](Nc1nc(N)nc(N)c1Cl)c1nc2cccc(NCc3ccc(C(=O)NO)cc3)c2c(=O)n1-c1ccccc1,-3.96% (active)
4,CO[C@@]12[C@@H]3NC3CN1C1=C(C(=O)C(N)=C(C)C1=O)[C@@H]2COC(N)=O (stereo not given in full),2.19% (active)
5,O=c1[nH]c2cc(Cl)c(Cl)cc2o1,92.5%
6,CNC(=O)c1cc(Oc2ccc(NC(=O)c3nc(S(C)(=O)=O)sc3-c3ccc(F)cc3)cc2)ccn1,113%
7,COc1ccc(CCN2COc3c([C@@H](C)CCC=C(C)C)ccc(C)c3C2)cc1OC,62.8%
8,CCCCn1c(C)nc2cc(Nc3nc(Cl)nc4nc[nH]c34)ccc21,78.4%
9,CCC(=O)NC(O)C(Cl)(Cl)C(C)Cl (stereo not given),91.7%
10,C=C(CN1CC=CCC1)[C@@H]1CC[C@]2(C(=O)OC)CC[C@]3(C)[C@H](CC[C@@H]4[C@@]5(C)CC[C@H](OC(C)=O)C(C)(C)[C@@H]5CC[C@]43C)[C@@H]12,88.4%
11,SCc1ccc(CS)cc1,109%
12,CC(=O)c1c(C)nc(-c2cc(C)cc(Cl)c2)nc1-c1cccc(Oc2ccccc2)c1,72.4%
13,C=CCn1c(C)nc2cc(Nc3nc(Nc4ccc5nc(C)n(CC=C)c5c4)nc4ccccc34)ccc21,90.8%
14,COc1ccc(NC(=O)/C=C/c2ccc(NC(=O)N3CCCC3)cc2)cn1,102%
15,Clc1ccc(Nc2ncnc3c2sc2ncccc23)cc1,47.9%
16,COC1CC(N)C2OC(c3ccccc3)OCC2O1 (stereo not given),71.4%
17,CCc1ccc(Nc2ncnc3c2cnn3-c2cccc(Br)c2)cc1,78.4%
18,O=C1/C(=C\c2cccn2Cc2ccc(F)cc2)c2ccccc2N1c1c(Cl)cccc1Cl,68.4%
19,O=C(Nc1ccc(OS(=O)(=O)c2ccc(F)cc2)cc1)C12CC3CC(CC(C3)C1)C2,101%
20,O=C(C(Br)C(Br)c1ccccc1)C(Br)C(Br)c1ccccc1 (stereo not given),60%

row,Structure (SMILES),growth
1,COc1ccc(-c2nsc3c2NC(=O)CC3c2ccc3c(c2)OCO3)cc1 (stereo not given),7.61% (active)
2,CC1=NN(c2cccc(S(N)(=O)=O)c2)C(=O)C1,82.7%
3,CCN(CC)CCCC(C)Nc1cnc(C(=O)Nc2cc(C)cc3cccnc23)cn1 (stereo not given),78.3%
4,Cc1nc2ccc(Nc3nc(N4CCOCC4)nc(N4CCN(C)CC4)n3)cc2n1Cc1ccccc1,62.4%
5,O=c1c2sc3ccccc3c2nnn1-c1ccc(F)c(Cl)c1,39.5%
6,O=C1C=CC(=O)N1c1cccc(N2C(=O)C=CC2=O)c1,96%
7,COc1cc2nccc(Oc3ccc(NC(=O)C4(C(=O)Nc5c(F)cc(F)cc5F)CC4)cc3)c2cc1Oc1ccc(N)cn1,21.7%
8,O=C(Nc1ccc(Br)cc1)Nc1ccccc1Cl,77.8%
9,Cc1cc(C)c2c(n1)sc1c(Nc3ccc(O)cc3)ncnc12,50.4%
10,COc1ccc2[nH]c(C(=O)OCc3ccc4c(Br)cc(Br)c(O)c4n3)cc2c1,-75.5% (active)
11,Oc1ccc(CCCCCCc2ccc(O)cc2)cc1,51.1%
12,COc1ccc(-n2nc(C(=O)NCC(=O)Nc3nc4cc(OC)ccc4s3)c3ccccc3c2=O)cc1,-65.9% (active)
13,COc1cc(C2CC(c3ccc(Nc4ccnc5cc(Cl)ccc45)cc3)=NN2c2ccccc2)cc(OC)c1OC (stereo not given),72.6%
14,CCOC(=O)c1ccc(NCCC(=O)O)cc1,96%
15,Cc1nc2n[nH]c(N)c2nc1C,93.1%
16,c1ccc(-c2[nH]c3ccccc3c2-c2ccccc2)cc1,84.7%
17,CC(=O)N[C@@H](CCC(N)=O)C(=O)O,69.2%
18,Nc1c(C(=O)c2ccc(Br)cc2)sc2nc3c(cc12)CCCC3,101%
19,CCN(CC)CCCNc1cccc2c(C)cc(OC)nc12,76.8%
20,COc1ccc(Br)c2ccccc12,93.7%

# — PubChem BioAssay (NCI)
